Experimental data taken from PubChem BioAssay (NCI).
This is part of a sample that, as a whole, favours compounds with a hit. Of some 83,000 tested, about 20% had one in any assay.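 Cell lines were cultured in 96-well plates, exposed to a single compound concentration, and assessed for percent growth 48 hours later.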 Unmarked numbers belong to inactive results. The source made the active and inactive calls. The calls were made as follows: active = growth percent below 10; inactive = the rest.

These molecules were tested on HL-60(TB) leukemia (assay: NCI-60 one-dose screen, 48 h (100 = growth as untreated, 0 = no growth, -100 = all killed)). Details: 10 µM unless noted.

SMILES | growth
O=C(N/N=C/c1ccc(Br)s1)c1[nH]c2ccc(Br)cc2c1-c1ccccc1 | -43.4% (active)
COc1ccccc1-n1cc(C#N)c(N)c1C(=O)c1ccc(Cl)cc1 | 36.5%
CC(=O)Oc1ccccc1C(=O)Nc1ccc(C(=O)/C=C/c2cccs2)cc1 | 103%
COc1cccc2c1[C@H](OC)[C@]13O[C@@]1(C2=O)[C@H](O)[C@H](C)[C@@](O)(C(=O)[C@@H]1O[C@H]1C)[C@@H]3O | -46.6% (active)
CS(=O)c1nccc(-c2c(-c3ccc(F)c(OCCc4ccc(F)cc4)c3)nc3sccn23)n1 (stereo not given) | -13.4% (active)
O=C1CC2(CCOCC2)Oc2ncccc21 | 13.3%
CC(=O)Nc1ccc(C)c(Nc2cc(-c3ccc(-n4cccn4)cc3)[nH]n2)c1 | 12.8%
CC(=O)/C(N=Nc1ccc2oc(=O)ccc2c1)=C(\C)O | -15.3% (active)
O=C(CCCCCCN1CC(=O)N2[C@@H](c3cc(F)cc(F)c3)c3[nH]c4ccccc4c3C[C@H]2C1=O)NO | 16.2%
COc1ccc(NC(=O)[C@H](C)N)cc1C(=O)Nc1cccc(-c2cc(=O)c3c(OC)c(OC)c(OC)cc3o2)c1 | 58.9%
O=C(NNc1nc2cc(F)c(F)cc2n2cccc12)c1cccnn1 | -2.31% (active)
NC1C2CCC1CN(c1cnc(C(=O)Nc3cc(F)cc4cccnc34)cn1)C2 (stereo not given) | 9.98% (active)
O=S(=O)(NCCCNc1nccc(-n2cnc3ccccc32)n1)c1ccc(F)cc1 | 90.9%
O=C(NNc1nc2cc(F)cc(F)c2n2cccc12)c1ncccn1 | -2.92% (active)
Nc1ncc(-c2ccc3ncnc(N4CCc5cc(F)c(Cl)cc54)c3c2)cn1 | 7.66% (active)
Cc1ccc2c(n1)C(=O)C(Cl)=C(Nc1ccc(C(C)C)cc1)C2=O | -0.278% (active)
Cc1ccc(C(=O)CSc2nc3ccccc3c(=O)n2C)cc1 | 87.4%
CN(C)C(=O)c1cc(-c2ccc3ncnc(NCc4ccccc4)c3c2)cnc1N | 116%
C#Cc1nc(/C=C/CCCCCCC(=O)NO)cs1 | -64.8% (active)
COc1ccc(-c2nc3cc(Cl)c(Cl)cc3n2CC(=O)N=Nc2c(O)[nH]c3ccc(Cl)cc23)cc1 | 59.7%

SMILES | growth
CC1(C)CC[C@]2(C(=O)O)CC[C@]3(C)C(=CCC4[C@@]5(C)C[C@@H](O)[C@@H]6OC(c7ccccc7O)OC[C@@]6(C)C5CC[C@]43C)C2C1 (stereo not given in full) | 38%
NS(=O)(=O)c1cccc(Nc2nc(SCC(=O)c3ccc(Cl)cc3)nc3ccccc23)c1 | 90.9%
Cc1ccc2c(n1)C(=O)C(Cl)=C(Nc1ccc(C(=O)OC(C)(C)C)cc1)C2=O | 4.87% [9.25 µM] (active)
CCNC(=O)Oc1ccc(/C(=C(/C)c2ccc(Cl)cc2)c2ccc(OCCN3CCCCCC3)cc2)cc1 | 1.41% (active)
CCCn1cnc2c(c1=N)C(c1ccc(OC)cc1)c1sc3c(C)cccc3c1O2 (stereo not given) | 0.388% (active)
COc1cc(C(=O)c2cc(C(C)=O)c3c(C)cccn23)cc(OC)c1OC | 88.9%
CC(=O)Nc1cccc(Nc2nc(N[C@@H](C)c3ccccc3)c3ccccc3n2)c1 | -50.7% (active)
C/C(=C(/c1ccc(Cl)cc1)c1ccc(OCCN)cc1)c1ccc(C)cc1 | 102%
COc1cccc(O)c1/C=C(/C)c1ccc2c(OC)cccc2[o+]1 | 120%
Oc1ccc(CSc2nnc(-c3ccc(Oc4ccccc4)cc3)o2)c2cccnc12 | 19.1%
C/C(=N\NC(N)=S)c1nnn(-c2ccc([N+](=O)[O-])cc2)c1C | 105%
O=C(/C=C/c1cccc(O)c1)c1ccc(O)cc1 | 72.3%
CC(C)Sc1nc(-c2ccccc2)c(C#N)c(N2CCOCC2)n1 | 105%
CC1(C)[C@@H](O)CC[C@]2(C)[C@H]3CC[C@@H]4[C@H]5[C@H](C(=O)/C=C\c6ccncc6)CC[C@]5(O)CC[C@@]4(C)[C@]3(C)CC[C@@H]12 | 26.4%
C/C(=N\NC(=O)Nc1ccccc1)c1nnn(-c2ccc([N+](=O)[O-])cc2)c1C | 98.9%
COc1cc2cc(Oc3ccc(NC(=O)c4cccc(C(F)(F)F)c4)cc3)c(C)nc2cc1OCCN1CCCCC1 | -51.6% (active)
CCCCSc1nnc(-c2ccc(-c3ccc(Cl)cc3)nc2C)o1 | 91.9%
C#CCOc1ccc(C(Nc2ccc(OC)cc2)c2nnnn2C2CCCCC2)cc1 (stereo not given) | 84.7%
Fc1ccc(-c2cc3nc(C(Cl)Cl)nc(-c4ccccc4)n3n2)cc1 | -17.3% (active)
CN1CCc2c(sc3ncnc(N/N=C/c4ccc(Cl)c(Cl)c4)c23)C1 | -58.2% (active)
